# Data published in PubChem BioAssay (NCATS).
# Records with an inconclusive call do not appear. Where a call stands in place of a potency, no number is given. A number with no mark means an inactive call. The source made the active and inactive calls. Unless noted, calls follow the shape of the dose curve; as a rule, active = well fitted curve in the direction sought with a large enough effect; inconclusive = small, poorly fitted or top-dose-only effect, or another doubt; inactive = no such curve, though single readings can be large; an effect the other way counts as inactive or inconclusive.
# Experiments:
# [1] = qHTS to identify inhibitors of the type 1 interferon - major histocompatibility complex class I in skeletal muscle: primary screen against the NCATS Mechanism Interrogation Plate v5.0 (MIPE) Libary (AID 1347411); also: nearly all actives have a fitted effect of over 65% in size; also: potency is read from the fitted curve at half-maximal effect
# Summary of the method: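 Luminescence from CRISPR HiBit-tagged endogenous HLA-B in human myoblasts reported MHC class I level after 24 h of IFN-beta (4 ng/ml) plus compound. Compounds ran as 11-point 1:3 series, top 46 uM final.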
# [2] = molecular target: Calcium and integrin-binding protein 1 (Homo sapiens) (UniProt Q99828); test: Primary qHTS for Identification of Calcium Integrin Binding Protein 1 (CIB1) Competitor (AID 1508620);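 also: GST tagged CIB1 binding a fluorescein labelled alphaIIb integrin peptide tracer; top concentration of the series differs between compounds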
# Summary of the method: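 Fluorescence polarization competition: GST-tagged CIB1 (1 uM final) preincubated with compound 15 min at room temperature, then FITC-labelled alphaIIb peptide (100 nM final) added. After 15 min at room temperature, polarization read at Ex 480/Em 540.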
# [3] = Primary qHTS for small molecule stabilizers of the endoplasmic reticulum resident proteome: Secreted ER Calcium Modulated Protein (SERCaMP) assay (AID 1508630)
# Summary of the method: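 The SH-SY5Y reporter protocol was run at 3 concentrations up to 38.3 uM (primary) or 11 concentrations (follow-up): 16 h compound, 100 nM thapsigargin for 4 h, then extracellular luciferase luminescence.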
# [4] = molecular target: Cytochrome P450 2D6 (Homo sapiens) (UniProt P10635); test: Cytochrome P450 family 2 subfamily D member 6 (CYP2D6) small molecule antagonists: luciferase biochemical (cell-free) qHTS assay (AID 1645840; active = well fitted curve in the direction sought with a large enough effect in the repeat runs; an effect the other way counts as inactive or inconclusive; also: nearly all actives have a fitted effect of over 55% in size; also: potency is read from the fitted curve at half-maximal effect; as to activity change, negative = inhibition: series mostly up to about 57 µM)
# Summary of the method: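 P450-Glo CYP2D6 system: proluciferin substrate converted by enzyme to luciferin, read by luminescence proportional to activity. Enzyme-substrate mix with compound 10 min at room temperature, then NADPH regeneration 1 h before detection reagent.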
# Chain of Calcium and integrin-binding protein 1 (Homo sapiens) (Q99828 whole entry, looked up): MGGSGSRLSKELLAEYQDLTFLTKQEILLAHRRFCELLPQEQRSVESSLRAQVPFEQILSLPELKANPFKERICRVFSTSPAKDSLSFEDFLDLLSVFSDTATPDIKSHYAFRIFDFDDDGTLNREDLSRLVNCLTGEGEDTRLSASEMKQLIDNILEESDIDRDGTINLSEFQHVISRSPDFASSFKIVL
# Chain of Cytochrome P450 2D6 (Homo sapiens) (P10635 whole entry, looked up): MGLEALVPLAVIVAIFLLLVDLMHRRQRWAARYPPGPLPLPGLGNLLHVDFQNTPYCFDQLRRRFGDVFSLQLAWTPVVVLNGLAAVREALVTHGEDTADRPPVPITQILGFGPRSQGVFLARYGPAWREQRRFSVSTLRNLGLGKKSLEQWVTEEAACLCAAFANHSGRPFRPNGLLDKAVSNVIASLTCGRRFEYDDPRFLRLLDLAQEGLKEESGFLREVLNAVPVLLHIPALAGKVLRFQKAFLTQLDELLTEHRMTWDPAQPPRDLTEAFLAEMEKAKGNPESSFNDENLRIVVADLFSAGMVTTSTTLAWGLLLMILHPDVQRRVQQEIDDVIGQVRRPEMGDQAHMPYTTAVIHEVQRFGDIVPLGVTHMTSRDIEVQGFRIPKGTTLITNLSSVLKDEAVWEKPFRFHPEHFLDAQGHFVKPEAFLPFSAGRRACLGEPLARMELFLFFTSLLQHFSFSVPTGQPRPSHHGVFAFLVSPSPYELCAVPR
Compound,Potency [1],Potency [2],Potency [3],"activity change, negative = inhibition [1]",Potency [4]
Cn1cc(-c2ccc3nnc(Sc4ccc5ncccc5c4)n3n2)cn1,inactive,inactive,inactive,–,–
Cn1c(=O)c(-c2c(Cl)cccc2Cl)cc2cnc(Nc3cccc(C(=O)O)c3)nc21,inactive,inactive,inactive,–,–
COc1nccc(-c2c(-c3ccc(F)cc3)ncn2C2CCNCC2)n1,inactive,inactive,inactive,–,–
Cc1c(C(=O)Nc2ccc(N3C[C@@H](C)O[C@@H](C)C3)nc2)cccc1-c1ccc(OC(F)(F)F)cc1,inactive,inactive,inactive,–,–
O=C(CO)N1CCC(c2[nH]nc(-c3ccc(Cl)cc3)c2-c2ccncn2)CC1,inactive,inactive,inactive,–,–
CN1CCN2c3ncccc3Cc3ccccc3C2C1 (stereo not drawn),inactive,inactive,inactive,–,–
Cc1ccccc1-n1c(Cn2nc(-c3cccc(O)c3)c3c(N)ncnc32)nc2cccc(C)c2c1=O,20.8 µM (active),inactive,inactive,–,–
CN[C@@H](C)[C@H]1[C@H](O)C[C@@]2(C)[C@@H]3CC[C@H]4C(C)(C)[C@@H](NC)CC[C@@]45C[C@@]35CC[C@]12C,–,inactive,inactive,36.7% [at 8.44 µM],–
NCc1c[nH]c(=S)n1[C@H]1CCc2c(F)cc(F)cc2C1,inactive,inactive,inactive,–,–
COc1ccc(CCC(=O)Nc2nc3ccc(Cl)cc3s2)cc1OC,inactive,inactive,inactive,–,inactive
CC(NCCc1ccc(O)cc1)C(O)c1ccc(O)cc1 (stereo not drawn),inactive,inactive,inactive,–,–
C[C@@H](N)c1ccc(C(=O)Nc2ccnc3[nH]ccc23)cc1,16.5 µM (active),inactive,inactive,–,inactive
COc1cc2nccc(Oc3ccc(NC(=O)Nc4ccc(F)cc4F)c(F)c3)c2cc1OC,10.4 µM (active),inactive,inactive,–,–
C=CC(=O)Nc1cccc(Sc2nc(Nc3ccc(N4CCN(C)CC4)cc3)ncc2Cl)c1,13.1 µM (active),inactive,inactive,–,–
CN1CCN(c2cccc(Nc3nc4c(-c5ccc(S(C)(=O)=O)cc5)cccn4n3)c2)CC1,5.23 µM (active),–,inactive,–,–
CN1CCC(COc2cnc(-c3cccc(Cn4nc(-c5cccc(C#N)c5)ccc4=O)c3)nc2)CC1,inactive,inactive,inactive,–,inactive

Compound,Potency [1],Potency [2],Potency [3],"activity change, negative = inhibition [1]",Potency [4]
CCCCc1ccc(NS(=O)(=O)c2ccc(C)c(C(=O)N3CCN(c4cccc(C)c4C)CC3)c2)cc1,inactive,inactive,inactive,–,–
CCc1cccc(CC)c1NC(=O)N1Cc2[nH]nc(NC(=O)c3ccc(N4CCN(C)CC4)cc3)c2C1,10.4 µM (active),inactive,inactive,–,inactive
COc1ccc(-c2oc3c(CC=C(C)C)c(O)cc(O)c3c(=O)c2O)cc1,inactive,inactive,inactive,–,–
CCNC(=O)c1noc(-c2cc(C(C)C)c(O)cc2O)c1-c1ccc(CN2CCOCC2)cc1,0.0415 µM (active),inactive,inactive,–,1.34 µM (active)
Cc1cc(C(C)Nc2ccccc2)c2nc(N3CCOCC3)cc(=O)n2c1 (stereo not drawn),inactive,inactive,inactive,–,inactive
C[C@@]1(c2cc(-c3cncnc3)c(F)cc2F)CCSC(N)=N1,inactive,inactive,inactive,–,–
Nc1ncnc2c1ncn2[C@@H]1O[C@H](CO)[C@@H](O)[C@@H]1O,inactive,inactive,inactive,–,–
CC(C)CNc1ccnc(NCc2csc(-c3ccccc3)n2)n1,16.5 µM (active),inactive,inactive,–,–
O=c1[nH]nc(OCCCc2ccc(Cl)cc2)c(NCc2cccnc2)c1Br,inactive,inactive,inactive,–,10.7 µM (active)
O=C(Nc1ccc(OC(F)(F)F)cc1)c1sccc1NCc1ccnc2ccccc12,inactive,inactive,inactive,–,16.9 µM (active)
COc1cc2ncn(-c3cc(OCc4ccccc4S(C)(=O)=O)c(C#N)s3)c2cc1OC,inactive,inactive,inactive,–,–
COc1cc2c(cc1OC)CC(=O)N(CCCN(C)C[C@H]1Cc3cc(OC)c(OC)cc31)CC2,inactive,–,inactive,–,–
Cc1ccccc1C(C(=O)NC1CCCCC1)N(C(=O)CNc1ccc(C#N)cc1)c1cccc(F)c1 (stereo not drawn),inactive,inactive,inactive,–,inactive
CC(=O)Nc1cccc(-n2c(=O)n(C3CC3)c(=O)c3c(Nc4ccc(I)cc4F)n(C)c(=O)c(C)c32)c1,inactive,inactive,inactive,–,–
NCC1CCC(C(=O)O)CC1 (stereo not drawn),inactive,inactive,inactive,–,–
CC1(COc2ccc3c(c2)ncn3-c2ccc3cccc(N4CCC(N)CC4)c3n2)COC1,5.23 µM (active),inactive,inactive,–,–
